Measurements as given in the supplement of paper PMC11417369.
Over roughly 25,000 sequences, “ln(normalized median fluorescence intensity)” has its median near 9.7; the highest 2% begin near 11. Shown is part of a subset that was picked to be rich in the highest values.

Test system: PfAP2-HC AP2 domain (GST-tagged)
Test: gcPBM binding intensity (ln(normalized median fluorescence intensity)); higher = stronger DNA binding
How it was run: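 GST-tagged P. falciparum DNA-binding domains, expressed in E. coli (about 25 μg on average), were applied for 1 h to an Agilent 4 × 180k array of primer-extended double-stranded 36-bp intergenic genomic probes plus negative controls. The binding buffer was 1× PBS with 1% milk, 0.2 mg/ml BSA, 0.5% salmon testes DNA and 0.03% Triton X-100. Bound protein was detected with Alexa488 anti-GST antibody and scanned at 488 nm. Binding intensity is the highest Masliner-normalised natural-log median intensity across replicate spots of either probe orientation.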

Sequence | gcPBM binding intensity (ln)
TTTCTAATTATTTCCCTTCAAATATATTAATATCGT [CACACA_negctrl_site429] | 9.55
CGTAGCCACACTAACACACACAAATATACACAATCA [CACACA_site7379] | 10.7
CACCCACACCAACACACACACATATATAATATATAT [CACACA_site595] | 10.6
ATTAAAATATAAGTCACACATATATATATATATATA [CACACA_site6145] | 9.51
TATATACATATATACACACACATATATATATATATA [CACACA_site2805] | 10.1
AAACAAAAAATTTAAAGTACAAAAATTATGATTGTT [XGTACX_site465] | 9.62
AATTATATATTATAATGTACATATATATAACTATAC [XGTACX_site1865] | 9.67
AAAAAAAAAAAAAACACACACATACACCCAAAAATG [CACACA_site4223] | 10.3
ATATATATGAATACATGTACGTATTTGTCTATGTAT [XGTACX_site8306] | 9.81
GTTATATAAACATATGCATGTGAAGTGTTTATTAAT [TGCATGCA_site183] | 9.8
CAATGTTGTACATACACACACACAAAAAAAAAATAA [CACACA_site2407] | 11.4
AAAGAAAAAAAAAACACACACACACGCATTCAATAT [CACACA_site6169] | 10.7
TACATATAAAAGTACACACACACACCCATATATATA [CACACA_site941] | 11
AGCACACCCACAAAAACACACACAAAGGTGTTCTTA [CACACA_site8355] | 10.5
AAAAAAAAAAGACACACACACACATACACATACATA [CACACA_site7362] | 11.1
ATCACATAAAATATGAATATATATTTTATATATATA [CACACA_negctrl_site340] | 9.53
ACATTCTATACATACACACCCACACCCAAAAAAAAA [CACACA_site863] | 10
AAATTCCACCAACACACACACATATAAATAAATAAA [CACACA_site1233] | 11
TGAAAATGGGAACCGTGTACAGGGCAGTTATAGGGG [XGTACX_site2950] | 9.87

Sequence | gcPBM binding intensity (ln)
GATATGGAATATATGTGTACATATATATATATTATA [XGTACX_site1724] | 9.77
GTTACACAAACAAACACACACACACGCACGCACAAA [CACACA_site7191] | 11.3
AAAAAACAGACATACACACACACACCCATATATATA [CACACA_site3392] | 10.8
AAAAAAAAAAAACATACACACAAATATATACATACA [CACACA_site4011] | 10.2
TAAAACATAAGAGACACACACACATATATATATATA [CACACA_site3643] | 10.9
TATAAGCAAAAACACACACACATATATATATATATA [CACACA_site3804] | 10.2
TTGTTTCTTTTTTTTTGTACATATATATTGTATATT [XGTACX_site7602] | 9.89
TAAATATATAAATACACACAAACATACATATATATA [CACACA_site4050] | 10.1
TTTTCTTGACCTATTATTCTTCTCATAGTATAATAT [GTGCAC_negctrl_site641] | 9.62
ACGGACTTAAAATACACACACACCAAAAAAAAAAAA [CACACA_site7304] | 10.2
TAAACACCCATATAAACACACATATAAACACCCATA [CACACA_site5382] | 10.3
GTAAGTTTGAATACACGTACAAATTTATTAAAGTCC [XGTACX_site6722] | 9.72
TCATTCATATGTTACACACACACACCCACATAAAAA [CACACA_site3245] | 11.2
AAATATATTTTTTTTTGTACTCAAAAAGAAAAAAAA [XGTACX_site8540] | 9.05
TATACTCAGAAACACACACACACACCCAAAAAAAAA [CACACA_site4434] | 11.1
AAATAAATGAAACACACACACACAAAAAAAAAAAAC [CACACA_site2625] | 10.9
TATAGCAAAAAATTTACACACATGTTTTTTCTATAC [CACACA_site325] | 9.9
CATACACAGAAACACACACACATATATATATATATA [CACACA_site4519] | 10.2
AAAAAAAAAAAAAACACACACACACCCAAATATATA [CACACA_site1169] | 11.3

Sequence | gcPBM binding intensity (ln)
ATATAACAGAAACACACACACATATATATATATTAT [CACACA_site4140] | 11.3
TTAAAATATACATAAACACACACAAAACGTTTAAGA [CACACA_site8267] | 10.4
GACATATTCCCCCCCACACACACACCCACATACATA [CACACA_site2302] | 11.1
ATATATATTTATTTATGTACGAATAAATTTACGAAT [XGTACX_site5190] | 9.51
TCATCCACATATTGTAGTACAAGATAATTGTTTATT [XGTACX_site1634] | 9.63
ATATACTATTAACCACATATGTGTGTTAATTTATAT [GTGCAC_negctrl_site315] | 9.79
AGTATACATATATATACACACACACCGATATATATA [CACACA_site8357] | 10.4
TTTAAATCGTTAAAAACACACAAAAAAAATCAATTA [CACACA_site2519] | 9.59
AATAAAATAATAAAAGCACACAAGAATACACCCAAA [CACACA_site7919] | 10.6
ACACATAAATGTATATATATATAAATATATGTATGT [CACACA_negctrl_site1532] | 9.82
AATAATACAAAAGTTCAACAAAAAAAAAAAAAAAAT [CACACA_negctrl_site952] | 9.75
TATACACCCGGACACACACACATATATATATATATA [CACACA_site5030] | 10.3
CACAGACACGGACACACACACATATATAATATATAT [CACACA_site4495] | 10.8
TACTAAAACCCATACACACACATATTTATAGTACCA [CACACA_site7484] | 10.6
TGTACAAATATGTACACACACACATATTTATTTATA [CACACA_site6419] | 10.2
AACATTATAAGACACACACACACATATATAAATATA [CACACA_site6622] | 11.2
AAAAAAAAAAAAAAAACACACACAACACCCATACCT [CACACA_site9208] | 10.4
TGGTAATCCACATACACACACACATACACATATATA [CACACA_site2727] | 10.3
